In the supplement of paper PMC8253809:
Where “and” joins values, the source holds several entries; their conditions need not be identical. Identical values can stand only once.

Legend:
Assay in all cases: growth inhibition (% activity, log2 RLU normalised to DMSO / staurosporine); higher = more growth inhibition
Conditions in all cases: 33 µM
DIPGX29 = test system: DIPGX29 (H3.3 K27M diffuse intrinsic pontine glioma line)
Method in brief: (§1)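 pHGG cell lines and H9-derived neural stem cells were grown on Geltrex-coated 384-well plates. Approved drugs were added by pin tool at a single final concentration of about 33 μM, in triplicate, for 7 days at 37 °C, 5% CO2. CellTiter-Glo luminescence was log2-transformed and normalised per plate to % activity between solvent and positive control wells. The growth-inhibition value is the median over replicates.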

DIPGX37 = test system: DIPGX37 (H3.3 K27M diffuse intrinsic pontine glioma line)
Method in brief: as §1

DIPGX7 = test system: DIPGX7 (H3.3 K27M diffuse intrinsic pontine glioma line)
Method in brief: as §1

DIPGX9 = test system: DIPGX9 (diffuse intrinsic pontine glioma line)
Method in brief: as §1

HGGX39 = test system: HGGX39 (paediatric high-grade glioma line)
Method in brief: as §1

HGGX6 = test system: HGGX6 (H3.3 G34R paediatric high-grade glioma line)
Method in brief: as §1

HNSC = test system: HNSC
Method in brief: as §1

SUDIPGIV = test system: SUDIPGIV (diffuse intrinsic pontine glioma line)
Method in brief: as §1

SUDIPGVI = test system: SUDIPGVI (diffuse intrinsic pontine glioma line)
Method in brief: as §1

SUDIPGXIII = test system: SUDIPGXIII (diffuse intrinsic pontine glioma line)
Method in brief: as §1

## CCc1ccc(CCOc2ccc(CC3SC(=O)NC3=O)cc2)nc1 (stereo not given)
DIPGX29
  growth inhibition: -2.15% and 0.83%
DIPGX37
  growth inhibition: -2.01% and 4.22%
DIPGX7
  growth inhibition: -1.47% and 2.56%
DIPGX9
  growth inhibition: -0.422% and 2.5%
HGGX39
  growth inhibition: -0.303% and 4.55%
HGGX6
  growth inhibition: 0.514% and 3.43%
HNSC
  growth inhibition: -3.49% and 4.18%
SUDIPGIV
  growth inhibition: -1.64% and 1.36%
SUDIPGVI
  growth inhibition: -1.48% and 2.8%
SUDIPGXIII
  growth inhibition: -2.58% and 1.07%

## CC1CCc2cc(F)cc3c(=O)c(C(=O)O)cn1c23 (stereo not given)
DIPGX29
  growth inhibition: -0.61%
DIPGX37
  growth inhibition: 1.22%
DIPGX7
  growth inhibition: 0.338%
DIPGX9
  growth inhibition: -0.551%
HGGX39
  growth inhibition: 1.41%
HGGX6
  growth inhibition: 2.29%
HNSC
  growth inhibition: 0.388%
SUDIPGIV
  growth inhibition: -1.52%
SUDIPGVI
  growth inhibition: 0.839%
SUDIPGXIII
  growth inhibition: -18.7%

## OC(CCN1CCCCC1)(c1ccccc1)C1CC2C=CC1C2 (stereo not given)
DIPGX29
  growth inhibition: -0.000402%
DIPGX37
  growth inhibition: -2.1%
DIPGX7
  growth inhibition: 1.09%
DIPGX9
  growth inhibition: -1.44%
HGGX39
  growth inhibition: -1.06%
HGGX6
  growth inhibition: -1.38%
HNSC
  growth inhibition: 0.31%
SUDIPGIV
  growth inhibition: -2.82%
SUDIPGVI
  growth inhibition: -4.33%
SUDIPGXIII
  growth inhibition: 1%

## CO[C@@]1(NC(=O)C(C(=O)O)c2ccc(O)cc2)C(=O)N2C(C(=O)O)=C(CSc3nnnn3C)CO[C@@H]21 (stereo not given in full)
DIPGX29
  growth inhibition: -1.75%
DIPGX37
  growth inhibition: -0.992%
DIPGX7
  growth inhibition: -0.554%
DIPGX9
  growth inhibition: -0.636%
HGGX39
  growth inhibition: -0.0428%
HGGX6
  growth inhibition: 0.31%
HNSC
  growth inhibition: -3.08%
SUDIPGIV
  growth inhibition: -1.1%
SUDIPGVI
  growth inhibition: 0.787%
SUDIPGXIII
  growth inhibition: -4.5%

## C=C1/C(=C\C=C2/CCC[C@]3(C)[C@@H]([C@H](C)CCCC(C)C)CC[C@@H]23)C[C@@H](O)C[C@@H]1O
DIPGX29
  growth inhibition: -0.46%
DIPGX37
  growth inhibition: 2.45%
DIPGX7
  growth inhibition: 4.43%
DIPGX9
  growth inhibition: 1.86%
HGGX39
  growth inhibition: 3.21%
HGGX6
  growth inhibition: 3.92%
HNSC
  growth inhibition: 1.06%
SUDIPGIV
  growth inhibition: 0.347%
SUDIPGVI
  growth inhibition: 1.52%
SUDIPGXIII
  growth inhibition: 0.72%

## CCOC(=O)C1=C[C@]2(CC)CCCN3CCc4c(n1c1ccccc41)[C@@H]32
DIPGX29
  growth inhibition: -2.05%
DIPGX37
  growth inhibition: 0.343%
DIPGX7
  growth inhibition: 1.55%
DIPGX9
  growth inhibition: 0.728%
HGGX39
  growth inhibition: 0.726%
HGGX6
  growth inhibition: -1.58%
HNSC
  growth inhibition: 34.5%
SUDIPGIV
  growth inhibition: 1.95%
SUDIPGVI
  growth inhibition: 0.167%
SUDIPGXIII
  growth inhibition: 3.3%

## CCCNC(C)C(=O)Nc1ccccc1C (stereo not given)
DIPGX29
  growth inhibition: -1.66%
DIPGX37
  growth inhibition: 0.68%
DIPGX7
  growth inhibition: -1.19%
DIPGX9
  growth inhibition: -0.603%
HGGX39
  growth inhibition: 0.299%
HGGX6
  growth inhibition: -0.0141%
HNSC
  growth inhibition: -2.37%
SUDIPGIV
  growth inhibition: -1.79%
SUDIPGVI
  growth inhibition: -0.942%
SUDIPGXIII
  growth inhibition: -0.434%

## C[C@@H](O)[C@H]1C(=O)N2C(C(=O)O)=C(S[C@@H]3CN[C@H](CNS(N)(=O)=O)C3)[C@H](C)[C@H]12
DIPGX29
  growth inhibition: 0.9%
DIPGX37
  growth inhibition: -1.74%
DIPGX7
  growth inhibition: 3.79%
DIPGX9
  growth inhibition: -0.371%
HGGX39
  growth inhibition: -0.0496%
HGGX6
  growth inhibition: -2.09%
HNSC
  growth inhibition: 28.8%
SUDIPGIV
  growth inhibition: -1.38%
SUDIPGVI
  growth inhibition: -5.58%
SUDIPGXIII
  growth inhibition: -1.69%

## Nc1ccc(C(=O)NCC(=O)O)cc1
DIPGX29
  growth inhibition: -0.487%
DIPGX37
  growth inhibition: -0.247%
DIPGX7
  growth inhibition: -0.0371%
DIPGX9
  growth inhibition: 0.0884%
HGGX39
  growth inhibition: 1.62%
HGGX6
  growth inhibition: 2.81%
HNSC
  growth inhibition: -1.34%
SUDIPGIV
  growth inhibition: 1.42%
SUDIPGVI
  growth inhibition: 1.49%
SUDIPGXIII
  growth inhibition: 0.0926%

## CS(=O)(=O)c1ccc([C@@H](O)[C@@H](CO)NC(=O)C(Cl)Cl)cc1
DIPGX29
  growth inhibition: 7.76%
DIPGX37
  growth inhibition: 3.94%
DIPGX7
  growth inhibition: 4.74%
DIPGX9
  growth inhibition: 7.6%
HGGX39
  growth inhibition: 16.3%
HGGX6
  growth inhibition: 5.24%
HNSC
  growth inhibition: 15.1%
SUDIPGIV
  growth inhibition: 35%
SUDIPGVI
  growth inhibition: 5.62%
SUDIPGXIII
  growth inhibition: 20%

## CCC(C)(C)c1ccc(CC(C)CN2C[C@@H](C)O[C@@H](C)C2)cc1 (stereo not given in full)
DIPGX29
  growth inhibition: 9.06%
DIPGX37
  growth inhibition: 6.3%
DIPGX7
  growth inhibition: 36.9%
DIPGX9
  growth inhibition: 0.0137%
HGGX39
  growth inhibition: 15.3%
HGGX6
  growth inhibition: 11.1%
HNSC
  growth inhibition: 8.57%
SUDIPGIV
  growth inhibition: 11.7%
SUDIPGVI
  growth inhibition: -11.5%
SUDIPGXIII
  growth inhibition: -7.54%

## CCOc1ccc2ccccc2c1C(=O)N[C@@H]1C(=O)N2[C@@H]1SC(C)(C)[C@@H]2C(=O)O
DIPGX29
  growth inhibition: -3.12%
DIPGX37
  growth inhibition: -0.795%
DIPGX7
  growth inhibition: 1.5%
DIPGX9
  growth inhibition: -1.14%
HGGX39
  growth inhibition: -0.856%
HGGX6
  growth inhibition: -5.66%
HNSC
  growth inhibition: 31.9%
SUDIPGIV
  growth inhibition: -2.67%
SUDIPGVI
  growth inhibition: -10.4%
SUDIPGXIII
  growth inhibition: 2.26%

## CC(=O)N[C@@H](CS)C(=O)O
DIPGX29
  growth inhibition: -0.541%
DIPGX37
  growth inhibition: 1.66%
DIPGX7
  growth inhibition: 0.31%
DIPGX9
  growth inhibition: -0.364%
HGGX39
  growth inhibition: -0.994%
HGGX6
  growth inhibition: -2.9%
HNSC
  growth inhibition: 1.29%
SUDIPGIV
  growth inhibition: 0.64%
SUDIPGVI
  growth inhibition: 0.65%
SUDIPGXIII
  growth inhibition: 0.374%

## O=C(O)C1(C(=O)O)CCC1.[NH2-].[NH2-].[Pt+2]
DIPGX29
  growth inhibition: -2.53%
DIPGX37
  growth inhibition: 0.00905%
DIPGX7
  growth inhibition: -1.49%
DIPGX9
  growth inhibition: -0.992%
HGGX39
  growth inhibition: -2.69%
HGGX6
  growth inhibition: -4.21%
HNSC
  growth inhibition: 4.08%
SUDIPGIV
  growth inhibition: -3.4%
SUDIPGVI
  growth inhibition: -3.41%
SUDIPGXIII
  growth inhibition: -0.0982%

## CC(=O)N[C@H]1[C@H]([C@H](O)[C@H](O)CO)OC(C(=O)O)=C[C@@H]1NC(=N)N
DIPGX29
  growth inhibition: 1.23%
DIPGX37
  growth inhibition: 2.89%
DIPGX7
  growth inhibition: 2.14%
DIPGX9
  growth inhibition: 1.62%
HGGX39
  growth inhibition: 1.17%
HGGX6
  growth inhibition: -2.7%
HNSC
  growth inhibition: 7.75%
SUDIPGIV
  growth inhibition: 1.46%
SUDIPGVI
  growth inhibition: 2.82%
SUDIPGXIII
  growth inhibition: 2.15%

## CNNCc1ccc(C(=O)NC(C)C)cc1
DIPGX29
  growth inhibition: 2.14%
DIPGX37
  growth inhibition: -0.517%
DIPGX7
  growth inhibition: 2.87%
DIPGX9
  growth inhibition: 1.95%
HGGX39
  growth inhibition: 3.29%
HGGX6
  growth inhibition: 0.0869%
HNSC
  growth inhibition: 6.38%
SUDIPGIV
  growth inhibition: -0.464%
SUDIPGVI
  growth inhibition: 2.55%
SUDIPGXIII
  growth inhibition: -0.216%

## C[C@H](N[C@@H](CCc1ccccc1)C(=O)O)C(=O)N1CCC[C@H]1C(=O)O
DIPGX29
  growth inhibition: -1.89%
DIPGX37
  growth inhibition: -2.46%
DIPGX7
  growth inhibition: 0.194%
DIPGX9
  growth inhibition: -1.9%
HGGX39
  growth inhibition: -1.61%
HGGX6
  growth inhibition: -3.59%
HNSC
  growth inhibition: -1.1%
SUDIPGIV
  growth inhibition: -2.75%
SUDIPGVI
  growth inhibition: -6.88%
SUDIPGXIII
  growth inhibition: -1.42%
